The assay has as its system MIWI (PIWIL1) piRISC loaded with L1MC piRNA (30 nt). Description: pre-steady-state target cleavage rate (min^-1); MIWI and MILI are mouse PIWI proteins and EfPiwi is from a freshwater sponge; tags in brackets are library labels; higher = faster piRNA-guided slicing of the target. The note with it: guide: L1MC piRNA 5'p-UAACUAAAUACUAUGCAAGCUGUAGGUCCU
As to the method: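 Cleave-'n-Seq: a library of target RNAs (target site embedded in constant flanks, ACAGCATTCCGCGTTAGTGATATCCG... 5' flank; DNA-blocked outside the site) at 0.1 nM was incubated with 1 nM active mouse MILI or MIWI piRISC (synthetic 5'-monophosphorylated piRNA guide) with or without 500 nM mouse GTSF1 at 33 °C for 1 min to 16 h. Uncleaved targets were sequenced and normalised to non-target controls, and the pooled three trials were fitted to a burst-and-steady-state model to give the pre-steady-state cleavage rate (min^-1; k3 is constrained to at most 1e-4). Sequence is the target site only; target names encode pairing extent (gX:gY) and contiguous / 1-mismatch / 2-mismatch / bulge geometry. Fits with R² ≤ 0 are excluded.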

Where [1] appears, read: auxiliary factor: 500 nM mouse GTSF1.
[2] abbreviates: auxiliary factor: none (no GTSF1).

± gives the standard deviation. The full ranking holds about 8,200 sequences; the median of “pre-steady-state target cleavage rate” is about 0.024, and the highest 2% start at about 1.3. Many of the other results were omitted from the sample, so the highest values are more common in it than they were.

As to UCCACCUACAGCAAGCAUAGUAUUUAGUAA, the “pre-steady-state target cleavage rate” value under setting [1] amounted to 0.507 ± 0.042.

With UCCUCCUUCAGCUAGCAUAGUAUUUAGUUA, the “pre-steady-state target cleavage rate” value by setting is: under setting [1], 0.78 ± 0.032; under setting [2], 0.0147 ± 0.0034.

On to UCCUGGAUGUCGAACGUAAGUAUUUAUUA, for which the “pre-steady-state target cleavage rate” value was < 0.0001 under setting [1] and < 0.0001 under setting [2].

As for UCCUCCUUCUGCUUGCAUAGUAUUUAGUUA, the “pre-steady-state target cleavage rate” value runs as follows: under setting [1], 1.18 ± 0.038; under setting [2], 0.0546 ± 0.0091.

With UCCUGGAUGUGCAUGCAUAGUAUUUAGUUA, the “pre-steady-state target cleavage rate” value is 0.13 ± 0.014 under setting [1] and 0.00793 ± 0.0025 under setting [2].

With UCCUGGUUACAGCUUGCAUAGUAUUUAGUUA, the “pre-steady-state target cleavage rate” value under setting [1] is 1.01 ± 0.048 and the “pre-steady-state target cleavage rate” value under setting [2] amounted to 0.0561 ± 0.011.

For the sequence UGGACCUACAGGUUGCAUAGUAUAUAGUUA, the “pre-steady-state target cleavage rate” value under setting [1] worked out at 0.549 ± 0.056 and the “pre-steady-state target cleavage rate” value under setting [2] worked out at 0.0198 ± 0.0053.

UCCUGGAUGUCCAUGCAUAGUAUUUUGUUA: under setting [1], the “pre-steady-state target cleavage rate” value is 0.00484 ± 0.0039.

For AGGACCUACAGCAUCCAUAGUAUUUAGUUA, under setting [1], the “pre-steady-state target cleavage rate” value was determined as 0.319 ± 0.053.

Regarding UGGACCUACAGCUUGCAUAGUAUUUAGUA, the “pre-steady-state target cleavage rate” value is 0.885 ± 0.062 under setting [1] and 0.0273 ± 0.0069 under setting [2].

Turning to UCCUGGAUGAGGUUGCAUAGUAUUUAGUUA, the “pre-steady-state target cleavage rate” value reads like this: under setting [1], 0.274 ± 0.022; under setting [2], 0.00581 ± 0.0018.

With GGGACCUACAGCUUGCAUAGUAUUUAGUUA, the “pre-steady-state target cleavage rate” value by setting is: under setting [1], 1.32 ± 0.097; under setting [2], 0.113 ± 0.025.

For the sequence UCCUGCUUCAGCAUGCAUAGUAUUUAGUUA, the “pre-steady-state target cleavage rate” value by setting is: under setting [1], 1.32 ± 0.078; under setting [2], 0.0171 ± 0.0036.

Consider UCCUCCUACAGCUUGCAUGUAUUUAGUUA, for which the “pre-steady-state target cleavage rate” value is, setting by setting: under setting [1], 0.428 ± 0.051; under setting [2], 0.00445 ± 0.0018.

For UCGACCUACAGUUUGCAUAGUAUUUAGUUA, the “pre-steady-state target cleavage rate” value is, setting by setting: under setting [1], 1.37 ± 0.054; under setting [2], 0.0619 ± 0.0092.

Regarding UCGACCAACAGCUUGCAUAGUAUUUAGUAA, the “pre-steady-state target cleavage rate” value was 1.2 ± 0.065 under setting [1] and 0.0413 ± 0.0084 under setting [2].

In the case of UCCUGGAUCUAGCUUGCAUAGUAUUUAGUUA, the “pre-steady-state target cleavage rate” value stood at 0.86 ± 0.04 under setting [1] and 0.0445 ± 0.011 under setting [2].

Regarding UGGACCACAGCUUGCAUAGUAUUUAGUUA, the “pre-steady-state target cleavage rate” value by setting is: under setting [1], 1.47 ± 0.083; under setting [2], 0.0744 ± 0.015.

For the sequence UGCACCUACAGCUUGCAUAGUAUUUAGUAA, the “pre-steady-state target cleavage rate” value runs as follows: under setting [1], 1.17 ± 0.11; under setting [2], 0.0465 ± 0.0097.

For the sequence UCGACCUACAGCGUGCAUAGUAUUUAGUUA, the “pre-steady-state target cleavage rate” value under setting [1] came out at 1.73 ± 0.072 and the “pre-steady-state target cleavage rate” value under setting [2] was found to be 0.0576 ± 0.0085.

As to UGGACCAUCAGCUUGCAUAGUAUUUAGUUA, the “pre-steady-state target cleavage rate” value was determined as 1.44 ± 0.056 under setting [1] and 0.101 ± 0.019 under setting [2].

Take UGGACCUACAGCUUGCAGUAGUAUUUAGUUA: the “pre-steady-state target cleavage rate” value under setting [1] was 0.00477 ± 0.0038.

As to UCCUGCUACAGCUUGCGUAGUAUUUAGUUA, the “pre-steady-state target cleavage rate” value was 0.806 ± 0.044 under setting [1] and 0.0172 ± 0.0034 under setting [2].

On to UCCACCUAGAGCUUGCAUAGUAUUUAGAUA, for which the “pre-steady-state target cleavage rate” value reads like this: under setting [1], 0.178 ± 0.032; under setting [2], 0.00955 ± 0.0025.

As for UGGACCUACAGCUUGCAUAUAUUUAGUUA, the “pre-steady-state target cleavage rate” value by setting is: under setting [1], 0.429 ± 0.067; under setting [2], 0.00298 ± 0.0022.

For AGGACCUCCAGCUUGCAUAGUAUUUAGUUA, the “pre-steady-state target cleavage rate” value under setting [1] stood at 1.22 ± 0.048 and the “pre-steady-state target cleavage rate” value under setting [2] amounted to 0.0926 ± 0.018.

In the case of UGGACCUUCUGCUUGCAUAGUAUUUAGUUA, the “pre-steady-state target cleavage rate” value reads like this: under setting [1], 1.3 ± 0.066; under setting [2], 0.0534 ± 0.0096.

Take AGGACCUUCAGCUUGCAUAGUAUUUAGUUA: the “pre-steady-state target cleavage rate” value by setting is: under setting [1], 1.32 ± 0.056; under setting [2], 0.0842 ± 0.013.

For the sequence UCCUGGAAACAGCUUGCAUAGUAUUUAGUUA, the “pre-steady-state target cleavage rate” value under setting [1] worked out at 1.34 ± 0.051 and the “pre-steady-state target cleavage rate” value under setting [2] amounted to 0.0675 ± 0.012.

Take UCCUGGUACUGCUUGGAUAGUAUUUAGUUA: the “pre-steady-state target cleavage rate” value is, setting by setting: under setting [1], 0.391 ± 0.078; under setting [2], 0.0193 ± 0.0036.

Turning to UCCACCUAGCAGCUUGCAUAGUAUUUAGUUA, the “pre-steady-state target cleavage rate” value runs as follows: under setting [1], 0.833 ± 0.057; under setting [2], 0.0454 ± 0.0087.

Turning to AGGACCUACAGCUUGCUUAGUAUUUAGUAA, the “pre-steady-state target cleavage rate” value by setting is: under setting [1], 0.862 ± 0.079; under setting [2], 0.0262 ± 0.0068.

As for “UCCUGGAACAGCUUGCAUAGUAUUUAGUUA [g2:g23:cont:t1A]”, the “pre-steady-state target cleavage rate” value is 1.18 ± 0.034 under setting [1] and 0.0833 ± 0.014 under setting [2].

For UCCUCCAACAGCAUGCAUAGUAUUUAGUUA, the “pre-steady-state target cleavage rate” value runs as follows: under setting [1], 1.11 ± 0.051; under setting [2], 0.0217 ± 0.0039.

As to UCCACCUACAGCUUGCAUAGUAAAUACAAA, the “pre-steady-state target cleavage rate” value under setting [1] was determined as 0.155 ± 0.037.

UCCUGGUACAGCUUGCAUAGUAAAAAGUAA: under setting [1], the “pre-steady-state target cleavage rate” value amounted to 0.109 ± 0.031.

With AGGACCUACGAGCUUGCAUAGUAUUUAGUUA, the “pre-steady-state target cleavage rate” value stood at 0.726 ± 0.086 under setting [1] and 0.0555 ± 0.014 under setting [2].

For UCCUGGAUGAGCUUGAAUAGUAUUUAGUUA, the “pre-steady-state target cleavage rate” value reads like this: under setting [1], 0.944 ± 0.045; under setting [2], 0.0233 ± 0.007.

On to AGAGACCUACAGCUUGCAUAGUAUUUAGUUA, for which the “pre-steady-state target cleavage rate” value is, setting by setting: under setting [1], 1.46 ± 0.067; under setting [2], 0.091 ± 0.017.

On to UCCACCAACAGCUUGCAUAGUAUUUAGUUA, for which the “pre-steady-state target cleavage rate” value amounted to 1.06 ± 0.037 under setting [1] and 0.0618 ± 0.011 under setting [2].

Regarding UCCUGGAUGAGCUUGCUUAGUAUUUACUUA, the “pre-steady-state target cleavage rate” value by setting is: under setting [1], 0.254 ± 0.042; under setting [2], 0.0202 ± 0.005.

For UCCUCCUACAGCUUGCAUAGAAUUUACAAA, the “pre-steady-state target cleavage rate” value under setting [1] is 0.295 ± 0.045.

For the sequence UCCUCCAACAGCUUGGAUAGUAUUUAGUUA, the “pre-steady-state target cleavage rate” value is, setting by setting: under setting [1], 1.3 ± 0.053; under setting [2], 0.0527 ± 0.0092.

On to AGGACCUACAGCUUGCAUAGUAUUAGUUA, for which the “pre-steady-state target cleavage rate” value under setting [1] worked out at 0.385 ± 0.053 and the “pre-steady-state target cleavage rate” value under setting [2] stood at 0.00372 ± 0.003.

Take AGGACUCUACAGCUUGCAUAGUAUUUAGUUA: the “pre-steady-state target cleavage rate” value by setting is: under setting [1], 1.28 ± 0.069; under setting [2], 0.0617 ± 0.011.

As to UCGACCUACAGCAUUGCAUAGUAUUUAGUUA, the “pre-steady-state target cleavage rate” value is, setting by setting: under setting [1], 1.19 ± 0.082; under setting [2], 0.0581 ± 0.012.

On to UCGACGUACAGCUUGCAUAGUAUUUAGAAA, for which the “pre-steady-state target cleavage rate” value by setting is: under setting [1], 0.288 ± 0.026; under setting [2], 0.0106 ± 0.0026.

For the sequence AGGACCUACAGCUUGCAUGUAUUUAGUUA, the “pre-steady-state target cleavage rate” value runs as follows: under setting [1], 0.485 ± 0.048; under setting [2], 0.00718 ± 0.0034.

UCGACCUACAGCUUGCAUUAGUAUUUAGUUA: the “pre-steady-state target cleavage rate” value under setting [1] came out at 0.264 ± 0.082.

For the sequence UCGACCUUGAGCUUGCAUAGUAUUUAGUUA, the “pre-steady-state target cleavage rate” value by setting is: under setting [1], 0.789 ± 0.057; under setting [2], 0.0478 ± 0.0086.

For the sequence UGGAGCUACAGCUUGCAUUGUAUUUAGUUA, the “pre-steady-state target cleavage rate” value is 0.934 ± 0.038 under setting [1] and 0.0337 ± 0.0068 under setting [2].

As for UCCUGGAACAUGCUUGCAUAGUAUUUAGUUA, the “pre-steady-state target cleavage rate” value by setting is: under setting [1], 0.696 ± 0.028; under setting [2], 0.0566 ± 0.011.

On to AGGACCUACAGCUUGCUUAGUAUUUAGAAA, for which the “pre-steady-state target cleavage rate” value was found to be 0.486 ± 0.063 under setting [1] and 0.00737 ± 0.0028 under setting [2].

In the case of AGGACCUACAGCUCGCAUAGUAUUUAGUUA, the “pre-steady-state target cleavage rate” value under setting [1] came out at 1.35 ± 0.068 and the “pre-steady-state target cleavage rate” value under setting [2] was 0.0694 ± 0.013.

Turning to AGGACCUAGAGCUUGCAAAGUAUUUAGUUA, the “pre-steady-state target cleavage rate” value runs as follows: under setting [1], 1.17 ± 0.054; under setting [2], 0.0284 ± 0.0069.

As to AGCACCUACAGCUUGCAUACUAUUUAGUUA, the “pre-steady-state target cleavage rate” value was 0.471 ± 0.099 under setting [1] and 0.00711 ± 0.0024 under setting [2].

With UGGACCUACAGCUUGCAUACUAUUUUCAAA, under setting [1], the “pre-steady-state target cleavage rate” value was found to be 0.0881 ± 0.021.

Take UCCACGUACAGCUUGCAAAGUAUUUAGUUA: the “pre-steady-state target cleavage rate” value runs as follows: under setting [1], 1.19 ± 0.054; under setting [2], 0.0439 ± 0.009.

For UGGACCUACACGCUUGCAUAGUAUUUAGUUA, the “pre-steady-state target cleavage rate” value is, setting by setting: under setting [1], 1.06 ± 0.06; under setting [2], 0.0641 ± 0.013.

As to “UCCACCUACAGCUUGCAUAGUAUUUAGUUG [g2:g27:cont:t1G]”, the “pre-steady-state target cleavage rate” value is 0.399 ± 0.047 under setting [1] and 0.0371 ± 0.0065 under setting [2].

Turning to UCCUCCUACUGCUUGCAUAGUAUAUAGUUA, the “pre-steady-state target cleavage rate” value runs as follows: under setting [1], 0.472 ± 0.026; under setting [2], 0.0228 ± 0.0045.

These data come from the supplement of paper PMC10338343.
